# Screens (PubChem BioAssay)
# An excerpt weighted towards active compounds, which were near 1.7% of everything screened.
# GLP1R inv ag – qHTS of GLP-1 Receptor Inverse Agonists (Inhibition Mode); Potency, µM (highest dose often 38.3 µM), inactives show top-dose activity change, negative = inhibition, most hits filed as inhibitors; hit rate 1.6% among 410,000; HEK293 GLP-1R CRE-luciferase, luminescence, 24 h; GLP-1R form is constitutively active; further: on the % scale 0 is the no-effect control and ±100 the full control effect; nearly all actives have a fitted effect of over 55% in size
#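 qHTS in 1536-well format: reporter HEK293 cells expressing constitutive GLP-1R activity in DMEM + 10% Nu serum, 24 hr with compounds at 37 deg C, luminescence read after 12 min with detection reagent.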
# GLP1R ag – qHTS of GLP-1 Receptor Agonists | Potency, µM (highest dose often 45.6 µM), without a hit: top-dose activation, most hits filed as activators | HEK293 GLP-1R CRE-luciferase, luminescence, 4-6 h; cells express a hypersensitive GLP-1R form | hit rate 0.007% among 380,000 | Glucagon-like peptide 1 receptor (Homo sapiens), P43220; further: % of control where 0% means no effect
# HEK293 tox – qHTS of GLP-1 Receptor Inverse Agonists: Cytotox Screen; AID 624418, 2012; HEK293 cAMP-luciferase reporter cells, luminescence, 24 h; Potency, µM (top dose mostly 38.3 µM), for the others: top-dose activity change, negative = inhibition, most hits filed as inhibitors; hit rate 0.13% among 410,000;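 further: loss of luciferase light is scored as toxicity; on the % scale 0 is the no-effect control and ±100 the full control effect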
#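 Compound-treated cells are incubated 24 hr at 37 deg C under 5% CO2 after a 12 hour attachment period, then luciferase detection reagent is added and luminescence is measured following 12 min at room temperature; lowered signal indicates toxicity.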
# PTHR1 ag – qHTS for PTHR1 Agonists: Primary Screen | hit rate 0.075% among 410,000 | HEK293 GP2 PTHR1 cells, GloSensor cAMP luminescence, 1 h | Parathyroid hormone/parathyroid hormone-related peptide receptor (Homo sapiens), Q03431 | Potency, µM (titrated, usually from 115 µM), for inactives: at the highest dose activation, hits mostly activators; further: nearly all actives have a fitted effect of over 55% in size
# Target sequence (Q03431 whole entry, looked up): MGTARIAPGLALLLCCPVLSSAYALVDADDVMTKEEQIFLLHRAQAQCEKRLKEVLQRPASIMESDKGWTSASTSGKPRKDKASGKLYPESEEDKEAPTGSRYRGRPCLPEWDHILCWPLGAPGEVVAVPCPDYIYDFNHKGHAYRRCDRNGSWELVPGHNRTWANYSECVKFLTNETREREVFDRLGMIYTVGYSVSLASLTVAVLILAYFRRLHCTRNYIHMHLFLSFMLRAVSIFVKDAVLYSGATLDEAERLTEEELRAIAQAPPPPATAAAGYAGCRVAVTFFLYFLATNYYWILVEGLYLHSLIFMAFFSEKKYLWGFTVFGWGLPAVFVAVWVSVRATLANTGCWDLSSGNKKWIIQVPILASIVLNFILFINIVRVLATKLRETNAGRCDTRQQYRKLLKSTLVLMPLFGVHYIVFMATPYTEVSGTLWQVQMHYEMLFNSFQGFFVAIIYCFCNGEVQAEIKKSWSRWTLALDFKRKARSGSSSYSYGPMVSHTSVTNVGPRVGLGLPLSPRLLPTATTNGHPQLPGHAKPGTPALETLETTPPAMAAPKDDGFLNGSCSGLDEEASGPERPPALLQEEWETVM
#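 HEK-293-derived GP2 cells expressing PTHR1 and a GloSensor cAMP reporter, 3,000/well, plated overnight, given luciferin plus IBMX (each 0.5 mM as added) for 1 h at 37 °C, then compound for 1 h at 37 °C. Luminescence was read after 15 min at room temperature.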
# The depositor's hits bear a star; i = inactive; ? = inconclusive; . = no result shown; [ ] = another dose, or the depositor's remark. The call rests on the fitted dose curve; in most records, active means well fitted curve in the direction sought with a large enough effect; inconclusive means small, poorly fitted or top-dose-only effect, or another doubt; inactive means no such curve, though single readings can be large; an effect the other way counts as inactive or inconclusive. Potency means the concentration at half of the fitted maximal effect.
SMILES,GLP1R inv ag,GLP1R ag,HEK293 tox,PTHR1 ag
Cn1c(/C=C/c2ccccc2)nc2ccccc21,4.47µM*,1.8%,-16.0%,-93.7%
CC(C)(C)c1csc(NC(=O)c2ccc(Br)o2)n1,10µM*,0.6%,-0.1%,-13.9%
CCCc1[nH]c2ccc(C#N)cc2c1CCC,10µM*,-1.6%,?,-9.8%
CC(C)/C=N/Nc1nc(-c2ccc(Br)cc2)cs1,5.62µM*,-4.8%,-6.3%,-57.8%
CC(C)(C)OC(=O)N1CCC(c2c(C(=O)NCC3CCN(C4CCCC4)C3)cnn2-c2ccccc2)CC1 (centres undefined),?,10.9%,0.0%,i
COc1ccc(/C=C/C(=O)Nc2ccc(Cl)c(Cl)c2)cc1OC,8.91µM*,.,?,-44.5%
COC(=O)c1cccc(NC(=O)c2onc3c2CCCC3)c1,-19.1%,0.4%,0.1%[1.53 µM],-13.5%
O=C(NNc1ccc([N+](=O)[O-])cc1[N+](=O)[O-])c1ccco1,-18.4%,-1.9%,10µM*,-17.5%
Cc1ccc(CN2CCC(CNC(=O)Nc3ccc(Cl)cc3)C2)cc1 (centres undefined),-28.3%,.,-17.6%,i
COc1cc(OC)cc(-c2nnc(SCC(=O)N(Cc3ccccc3)C(C)(C)C)o2)c1,8.91µM*,4.2%,8.0%,-5.2%[57.5 µM]
O=C1Nc2cc(C(=O)NCCCN3CCCC3)ccc2S/C1=C\c1ccccc1,10µM*,19.4%,-5.0%,i
CN(C)c1cc2c(cc1NC(=O)c1ccc(F)cc1)n(C)c(=O)n2C,22.6%,.,-1.3%,-41.2%
CCCc1cc(C(=O)Nc2ccc(C(=O)c3ccc(C)cc3)cc2)n(C)n1,5.62µM*,-3.1%,-8.4%,-27.0%
O=C(NC(NC(=S)Nc1ccccc1O)C(Cl)(Cl)Cl)c1ccco1 (centres undefined),?,-8.5%,-4.6%,i
O=C(OCC(=O)N(CCc1ccccc1)Cc1ccccc1)c1cccc(O)c1,?,17.5%,4.0%,-9.0%
COc1ccc(S(=O)(=O)N2CCCCC2)cc1NCC(=O)Nc1ccc(C)cc1,8.91µM*,19.8%,-17.6%,-17.5%
O=C(c1ccncc1)N1N=C(c2ccc(Br)cc2)CC1c1ccccc1O (centres undefined),?,6.7%,0.1%,-91.9%
CC(NCC(=O)Nc1ccccc1C(=O)NC1CC1)c1cccc(C(F)(F)F)c1 (centres undefined),12.6µM*,11.5%,-0.2%,-31.1%
CCSc1nn(CC(=O)Nc2cccc(CC)c2)c(N)c1S(=O)(=O)c1ccccc1,?,.,-9.9%,-76.8%
CCOc1ccccc1CNC(=O)c1cccc(NC(=O)c2nsc3ccccc23)c1,?,.,-0.1%,-72.1%
CN(C(=O)c1ccc2c(c1)N(Cc1ccccc1F)C(=O)c1ccccc1S2(=O)=O)C1CCCCC1,-29.1%,-5.2%,-3.0%,-19.3%
COc1cc(OC)cc(C(=O)Nc2ccc(S(=O)(=O)N3CCCCC3c3cccnc3)cc2)c1 (centres undefined),7.08µM*,.,?,-35.9%
CCC(C)Sc1cccc(-c2nc3ccc(C)cn3c2NCc2ccccc2)c1 (centres undefined),?,-0.4%,-16.3%,-63.5%
CCN(CC)S(=O)(=O)c1ccc2c(c1)N(CC(=O)Nc1ccc(OC)cc1)C(=O)CS2,2.8%,.,6.5%,i
CCOC(=O)c1[nH]c(C)c(CCC(=O)N2CCN(c3cc(C)ccc3C)CC2)c1C,?,.,0.0%,-48.7%
CCc1ccc(CNC(=O)CCCn2ccc3cc(S(=O)(=O)N4CCCC4)ccc32)cc1,8.91µM*,.,-28.7%,-21.0%
Cc1cccc(CNC(=O)C2CCN(S(=O)(=O)c3ccc4c(c3)CCCN4C(=O)C3CCC3)CC2)c1,?,.,-13.3%,-53.5%
CSc1cccc(NC(=O)Cn2c3ncccc3c(=O)n2-c2ccc(C)cc2)c1,?,.,-4.2%,-12.4%
COc1ccc(CNC(=O)CCc2ccc(S(=O)(=O)N3CCCCCC3)cc2)cc1,-25.2%,4.4%,3.4%,-24.9%
